Only some compounds are listed: those with a hit (about 0.97% of all), similar ones and a draw of the others.
S1P3 antagonist = S1P3 receptor antagonists, primary screen, cell-based; Sphingosine 1-phosphate receptor 3 (Homo sapiens), Q99500; CHO S1P3 NFAT-BLA reporter, FRET fluorescence, antagonist mode; inhibition, % at 4.98 µM; 170,000 compounds, 0.27% hits;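 active = inhibition above the plate cutoff, the mean inhibition of test wells on that plate plus 3 SD, cut at about 28% in these data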;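 note: cells challenged with S1P at its EC80 of 0.8 µM; blue over green emission ratio from cleaved BLA substrate after 4 h stimulation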
Hsp70 act = Hsp70 transcriptional activators, primary screen, cell-based, HeLa, Hsp70 promoter luciferase, luminescence, 10 µM | activation, % at 10 µM | AID 1203, 2008 | 200,000 compounds, 0.04% hits | HeLa Hsp70 promoter luciferase reporter; scaled: vehicle 0, proteasome-inhibitor control 100%;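 active = activation above the mean across all tested compounds plus 3 SD, cutoff set per campaign, cut at about 5.5% in these data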
S1P4 antagonist = S1P4 receptor antagonists, primary screen, cell-based | 220,000 compounds, 0.26% hits | inhibition, % at 4.98 µM | S1P4-expressing cells, antagonist mode, reporter read-out | Sphingosine 1-phosphate receptor 4 (Homo sapiens), O95977; in the data active = inhibition above about 29%
Target sequence (O95977 whole entry, looked up): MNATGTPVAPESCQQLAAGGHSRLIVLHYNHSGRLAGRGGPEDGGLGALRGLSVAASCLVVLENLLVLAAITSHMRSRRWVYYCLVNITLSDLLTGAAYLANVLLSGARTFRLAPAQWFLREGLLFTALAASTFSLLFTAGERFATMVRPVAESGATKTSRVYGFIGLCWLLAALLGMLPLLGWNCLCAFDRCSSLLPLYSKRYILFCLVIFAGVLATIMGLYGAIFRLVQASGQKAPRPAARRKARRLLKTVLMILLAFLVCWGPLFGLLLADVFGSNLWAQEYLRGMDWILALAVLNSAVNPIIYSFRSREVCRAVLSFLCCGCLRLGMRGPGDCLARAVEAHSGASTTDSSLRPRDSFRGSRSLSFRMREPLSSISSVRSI
S1P4 agonist = S1P4 receptor agonists, primary screen, cell-based. Sphingosine 1-phosphate receptor 4 (Homo sapiens), O95977. S1P4-expressing cell line, agonist reporter assay. activation, % at 4.98 µM. 220,000 compounds, 0.35% hits. AID 1509, 2009; in the data active = activation above about 11%
AI-2 QS mod = Vibrio harveyi AI-2 quorum sensing modulators, primary screen, JMH597 strain, luminescence/OD600 ratio; Vibrio harveyi JMH597 AI-2 luminescence/OD600 ratio, 9 h; active compounds read low; strain lacks LuxN and CqsS sensors; 0 = neutral-control median; activity change, % at 7.5 µM; 300,000 compounds, 0.4% hits; AID 2094, 2009; in the data active = activity change below about -75%, passing the limit was not always enough;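 note: luminescence divided by OD600 gain over 9 h not by final OD600 alone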
S1P4 antag conf = S1P4 receptor antagonists, human, confirmation, cell-based. shares compounds with S1P4 antagonist. S1P4-expressing cell line, antagonist mode, reporter read-out. inhibition, % at 4.98 µM. 520 compounds, 71% hits; in the data active = inhibition above about 30%
S1P1 antag = S1P1 receptor antagonists, human, counter-screen for S1P4 antagonist project, cell-based. shares compounds with S1P4 antagonist. cell-based S1P1 antagonist counterscreen, inhibition. inhibition, % at 4.98 µM. 520 compounds, 37% hits; in the data active = inhibition above about 40%;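 note: receptor stimulated with S1P near its EC80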
JMH597 growth = Vibrio harveyi growth inhibition, confirmation, counter-screen for AI-2 quorum sensing project, JMH597 strain, OD600 absorbance. shares compounds with AI-2 QS mod. 9 h; lacks LuxN and CqsS sensors. growth inhibition, % at 7.5 µM. 750 compounds, 1% hits. AID 2726, 2010;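 active = every replicate shows growth inhibition above 50%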
BB721 lum counter = luminescence inhibition in constitutive-on V. harveyi, confirmation, counter-screen for LuxS inhibitor project, strain BB721, luminescence readout; shares compounds with AI-2 QS mod; Vibrio harveyi BB721 luminescence, 9 h; inhibition, % at 7.5 µM; 750 compounds, 95% hits;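 active = inhibition above about 80% in every replicate, not just on average, limit read from the data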
BB721 growth rt = growth inhibition of V. harveyi BB721, confirmation, cytotoxicity control for AI-2 quorum sensing inhibitors, strain BB721, absorbance OD600; shares compounds with AI-2 QS mod; Vibrio harveyi BB721 growth, 9 h; growth inhibition, % at 7.5 µM; 750 compounds, 3% hits;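 active = every replicate shows growth inhibition above 50%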
JMH597 AI-2 mod = Vibrio harveyi AI-2 signaling luminescence modulation – JMH597 strain, confirmation. inhibition, % at 7.5 µM. Vibrio harveyi JMH597 AI-2 quorum sensing luminescence, 9 h; luxN and CqsS knockout, AI-2 only. shares compounds with AI-2 QS mod. AID 2736, 2010. 750 compounds, 97% hits;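 active = every replicate shows more than 75% inhibition of signal versus neutral control wells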
Each line names hits and unclear results; the compound was inactive in the other large screens (follow-up assays come after a bar, where shown).

COc1cc(/C=C(/C)[N+](=O)[O-])ccc1OCc1ccccc1Cl	S1P4 antagonist 54.0 | S1P4 antag conf 119.5 | S1P1 antag 147.8
CCc1ccc(NC(=O)CCNC(=O)N2C[C@H]3C[C@@H](C2)c2cccc(=O)n2C3)cc1	none (no result: S1P3 antagonist, Hsp70 act, S1P4 antagonist, S1P4 agonist)
CCC1(OC(=O)CN)C(=O)OCc2c1cc1n(c2=O)Cc2cc3ccccc3nc2-1 (configuration not stated)	S1P4 antagonist 91.9 (no result: Hsp70 act) | S1P4 antag conf 63.7 | S1P1 antag inactive
O=C1CN(O)C(c2ccccc2)=c2cc(Cl)ccc2=N1	none (no result: S1P3 antagonist, Hsp70 act, S1P4 antagonist, S1P4 agonist)
O=C1N[C@@H](Cc2ccccc2)C(=O)N2[C@H]1C[C@H]1c3ccccc3N(OOSc3ccccc3)[C@H]12	none (no result: S1P3 antagonist, Hsp70 act, S1P4 antagonist, S1P4 agonist)
O=C(O)C(Cc1cnc[nH]1)NS(=O)(=O)c1ccc(Br)cc1 (configuration not stated)	none (no result: S1P3 antagonist, Hsp70 act, S1P4 antagonist, S1P4 agonist)
CC[C@@]1(O)C(=O)OCc2c1cc1n(c2=O)Cc2cc3c(NC(=O)CN)cccc3nc2-1	none (no result: Hsp70 act)
CCc1ccc(NC(=O)CN2CC(c3ccccc3)CC2=O)cc1 (configuration not stated)	AI-2 QS mod -81.5 (no result: Hsp70 act) | JMH597 growth inactive | BB721 lum counter 87.8 | BB721 growth rt inactive | JMH597 AI-2 mod 92.3
O=C1COc2ccc(C(=O)COC(=O)Cc3ccccc3)cc2N1	AI-2 QS mod -90.0 (no result: S1P3 antagonist, Hsp70 act, S1P4 antagonist, S1P4 agonist) | JMH597 growth inactive | BB721 lum counter 96.4 | BB721 growth rt inactive | JMH597 AI-2 mod 97.5
O=C(Cc1ccccc1)OCC(=O)c1ccccc1	AI-2 QS mod -80.1 (no result: S1P3 antagonist, Hsp70 act, S1P4 antagonist, S1P4 agonist) | JMH597 growth inactive | BB721 lum counter 96.0 | BB721 growth rt inactive | JMH597 AI-2 mod 97.5
O=C(COC(=O)Cc1ccccc1)NC12CC3CC(CC(C3)C1)C2	none (no result: S1P3 antagonist)
CC(C)[C@H]1C(=O)O[C@@H]2CCN3CC=C(COC(=O)[C@](C)(O)[C@]1(C)O)[C@H]23	none (no result: S1P3 antagonist, Hsp70 act, S1P4 antagonist, S1P4 agonist)
